Results filed as inconclusive are left out. Calls of active or inactive are those of the source. Unless noted, calls follow the shape of the dose curve; as a rule, active = well fitted curve in either direction with a large enough effect (not every such curve was filed as active); inconclusive = small, poorly fitted or top-dose-only effect, or another doubt; inactive = flat fitted curve, though single readings scatter.
How the values were obtained:
[1] = target: Lysosomal acid glucosylceramidase (Homo sapiens) (UniProt P04062); assay: Glucocerebrosidase-p2 (AID 348; in the data active = potency below about 10 µM; also: potency is read from the fitted curve at half-maximal effect); conditions: purified GBA, blue fluorogenic substrate, 40 min
Chain of Lysosomal acid glucosylceramidase (Homo sapiens) (P04062 whole entry, looked up): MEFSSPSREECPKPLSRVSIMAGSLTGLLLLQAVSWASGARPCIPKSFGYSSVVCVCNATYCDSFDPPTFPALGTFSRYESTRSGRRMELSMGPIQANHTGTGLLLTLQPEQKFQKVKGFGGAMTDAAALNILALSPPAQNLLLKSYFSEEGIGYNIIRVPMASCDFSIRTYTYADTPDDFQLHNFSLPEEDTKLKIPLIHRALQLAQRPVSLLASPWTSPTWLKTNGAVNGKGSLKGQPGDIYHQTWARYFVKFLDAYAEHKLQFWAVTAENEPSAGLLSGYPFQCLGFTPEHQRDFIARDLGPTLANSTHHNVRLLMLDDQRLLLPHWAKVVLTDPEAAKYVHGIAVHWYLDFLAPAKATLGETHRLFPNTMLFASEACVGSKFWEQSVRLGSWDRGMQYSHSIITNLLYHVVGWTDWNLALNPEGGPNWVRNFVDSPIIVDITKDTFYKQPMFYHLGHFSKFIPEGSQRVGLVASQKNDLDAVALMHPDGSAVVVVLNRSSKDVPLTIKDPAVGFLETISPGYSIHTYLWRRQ
Method in brief: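 Normal human glucocerebrosidase (0.2 nM) with blue fluorogenic substrate (80 uM final) in citrate/phosphate pH 5.9 with 10mM sodium taurocholate, 0.01% tween-20; 40 min RT, NaOH/glycine stop; fluorescence Ex 365/Em 440; AC50 from a titration from 0.6 nM upwards.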

[2] = AP1 Signaling Pathway (AID 357); conditions: ME-180 AP-1-bla reporter, EGF-induced, beta-lactamase ratio, 5 h; at 7.69 µM (top of the series) unless noted; also: % is scaled to controls: 0 for no effect and ±100 for the full control effect
Method in brief: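 AP-1-bla ME-180 cells with beta-lactamase reporter under AP-1 response element, stimulated with EC50 EGF; compounds titrated, 5 hours at 37 degrees Celsius. CCF4 read at 460/530 nm ratio; positive and negative modulators judged by AC50.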

[3] = NFAT Signaling Pathway (AID 444); conditions: Jurkat NFAT-bla M1, carbachol, beta-lactamase ratio, 5 h; at 7.69 µM (top of the series) unless noted;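 also: carbachol stimulus at about its EC50 of 1 µM final; % is scaled to controls: 0 for no effect and ±100 for the full control effect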
Method in brief: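 Jurkat cells carrying an NFAT-driven β-lactamase reporter and co-transfected muscarinic M1 receptor were treated with compound plus carbachol (1 uM final, an EC50 level) for 5 h at 37 °C. CCF4 loading followed for 1 h at RT; 460/530 nm ratio gave %activity.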

[4] = target: Glucocorticoid receptor (Homo sapiens) (UniProt P04150); assay: GR-GFP Redistribution (AID 450;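 active = compounds whose dose series gives a full or clear partial fitted curve of increased nuclear translocation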; also: potency is read from the fitted curve at half-maximal effect); conditions: U2OS GR-GFP nuclear translocation, laser cytometry, 2 h
Chain of Glucocorticoid receptor (Homo sapiens) (P04150 whole entry, looked up, the tested form may be a part): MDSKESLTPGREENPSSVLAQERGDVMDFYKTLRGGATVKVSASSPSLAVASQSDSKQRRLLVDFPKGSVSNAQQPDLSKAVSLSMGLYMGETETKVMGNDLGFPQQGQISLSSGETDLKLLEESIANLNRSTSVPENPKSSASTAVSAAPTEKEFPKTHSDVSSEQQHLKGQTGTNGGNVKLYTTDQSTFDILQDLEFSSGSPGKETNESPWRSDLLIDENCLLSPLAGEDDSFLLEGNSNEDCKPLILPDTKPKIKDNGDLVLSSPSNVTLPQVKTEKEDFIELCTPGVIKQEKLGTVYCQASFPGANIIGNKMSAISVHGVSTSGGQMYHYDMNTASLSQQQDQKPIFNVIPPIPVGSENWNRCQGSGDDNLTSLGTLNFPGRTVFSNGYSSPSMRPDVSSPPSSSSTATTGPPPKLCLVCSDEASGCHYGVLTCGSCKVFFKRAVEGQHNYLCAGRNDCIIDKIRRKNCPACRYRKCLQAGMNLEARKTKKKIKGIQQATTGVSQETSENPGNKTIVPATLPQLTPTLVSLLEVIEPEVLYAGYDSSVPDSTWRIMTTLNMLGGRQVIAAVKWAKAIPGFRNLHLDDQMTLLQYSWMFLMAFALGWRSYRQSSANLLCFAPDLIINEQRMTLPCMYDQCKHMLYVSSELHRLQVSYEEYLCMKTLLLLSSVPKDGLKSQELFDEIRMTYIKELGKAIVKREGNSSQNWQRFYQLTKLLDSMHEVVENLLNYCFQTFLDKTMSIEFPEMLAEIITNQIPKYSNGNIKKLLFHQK

[5] = target: 3',5'-cyclic-AMP phosphodiesterase 4B (Homo sapiens) (UniProt Q07343); assay: qHTS Assay for Inhibitors of PDE-IV (AID 607; active = well fitted activation curve with a large enough effect in the main read-out, with a control signal flat, not every such curve was filed as active; also: % of control where 0% means no effect)
Chain of 3',5'-cyclic-AMP phosphodiesterase 4B (Homo sapiens) (Q07343 whole entry, looked up): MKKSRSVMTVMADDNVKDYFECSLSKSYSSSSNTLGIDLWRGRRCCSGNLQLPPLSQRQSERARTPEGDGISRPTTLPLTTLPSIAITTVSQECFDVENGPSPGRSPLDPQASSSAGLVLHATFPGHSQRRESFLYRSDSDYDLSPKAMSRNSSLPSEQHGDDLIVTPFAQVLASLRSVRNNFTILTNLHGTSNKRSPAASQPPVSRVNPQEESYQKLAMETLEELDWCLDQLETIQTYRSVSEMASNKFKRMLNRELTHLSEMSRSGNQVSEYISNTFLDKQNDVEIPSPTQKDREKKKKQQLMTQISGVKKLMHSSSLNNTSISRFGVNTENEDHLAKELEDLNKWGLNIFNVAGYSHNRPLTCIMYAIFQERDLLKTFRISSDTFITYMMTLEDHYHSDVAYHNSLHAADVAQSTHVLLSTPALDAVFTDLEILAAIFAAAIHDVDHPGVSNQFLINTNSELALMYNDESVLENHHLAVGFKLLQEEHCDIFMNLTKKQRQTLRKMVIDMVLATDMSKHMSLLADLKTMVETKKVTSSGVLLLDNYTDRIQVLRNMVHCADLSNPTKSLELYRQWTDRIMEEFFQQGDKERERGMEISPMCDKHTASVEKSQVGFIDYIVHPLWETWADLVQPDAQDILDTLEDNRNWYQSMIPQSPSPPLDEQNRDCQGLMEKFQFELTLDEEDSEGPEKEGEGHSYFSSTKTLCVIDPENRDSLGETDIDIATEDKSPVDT
Method in brief: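 HEK293 ACTOne cells with CNG channel (1000/well), endogenous PDE4; membrane potential dye, compounds up to 22.9 uM final. Fluorescence Ex 535/Em 590; RO 20-1724 (100 uM final) as reference.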

[6] = target: Cytochrome P450 1A2 (Homo sapiens) (UniProt P05177); assay: p450-cyp1a2 (AID 410; calls by dose curve; also: potency is read from the fitted curve at half-maximal effect;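 as to activity change, negative = inhibition: -100% = full effect of reference inhibitor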)
Chain of Cytochrome P450 1A2 (Homo sapiens) (P05177 whole entry, looked up): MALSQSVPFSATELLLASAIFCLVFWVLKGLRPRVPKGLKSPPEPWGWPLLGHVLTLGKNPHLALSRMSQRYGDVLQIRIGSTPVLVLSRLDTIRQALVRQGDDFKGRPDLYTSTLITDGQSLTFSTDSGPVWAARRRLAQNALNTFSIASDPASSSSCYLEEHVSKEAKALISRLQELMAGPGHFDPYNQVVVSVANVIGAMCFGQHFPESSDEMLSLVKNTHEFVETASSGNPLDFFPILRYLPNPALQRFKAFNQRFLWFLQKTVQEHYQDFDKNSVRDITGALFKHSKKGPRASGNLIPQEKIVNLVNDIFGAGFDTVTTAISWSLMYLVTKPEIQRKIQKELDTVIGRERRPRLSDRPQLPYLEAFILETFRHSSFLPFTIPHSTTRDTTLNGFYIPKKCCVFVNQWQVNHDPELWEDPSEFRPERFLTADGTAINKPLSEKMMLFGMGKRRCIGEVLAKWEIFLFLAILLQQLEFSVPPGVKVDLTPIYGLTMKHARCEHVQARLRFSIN
Method in brief: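 Read-out is luminescence from luciferin produced by CYP1A2 demethylation of Luciferin-ME (100uM, at Km). Detection reagent stopped the 60 min NADPH-dependent reaction; signals were normalized to 57 uM furafylline.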

[7] = Stat Signaling Pathway (AID 446); conditions: ME-180 (cervical carcinoma) SIE beta-lactamase reporter, IL-6 stimulated, 5 h; at 7.69 µM (top of the series) unless noted;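 also: ME-180 cervical cancer cells given 40 pM IL-6 alongside compound; SIE-controlled beta-lactamase reporter measured as 460/530 nm FRET emission ratio; % is scaled to controls: 0 for no effect and ±100 for the full control effect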
Method in brief: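 Normalization used AC90 stimulation (300 pM IL-6) and AC90 inhibition (125 nM pan-JAK inhibitor at 40 pM IL-6). The underlying signal is SIE-driven beta-lactamase in ME-180 cells after 5 h IL-6 exposure with compound.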

[8] = target: Glucocorticoid receptor (Homo sapiens) (UniProt P04150); assay: GR-EFC Redistribution (AID 451; calls by dose curve; also: potency is read from the fitted curve at half-maximal effect); conditions: CHO-K1 GR-EFC translocation, beta-gal luminescence, 2 h
Method in brief: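 CHO-K1 cells stably expressing nuclear-localized β-gal enzyme acceptor and GR fused C-terminally to the enzyme donor fragment; ligand-driven nuclear translocation restores β-gal by complementation. Compounds titrated up to 46 uM final, 2 h at 37 °C; luminescence read.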

[9] = target: Mitogen-activated protein kinase 10 (Mus musculus) (UniProt Q61831); assay: JNK3 AlphaScreen Assay (AID 530);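 also: kinase came from lysate of stimulated human HepG2 cells; signal reports phosphorylation of biotinylated GST-cJun 1-79 at Ser73 with 10 µM ATP; % is scaled to controls: 0 for no effect and ±100 for the full control effect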
Method in brief: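 Biotinylated GST-cJun(1-79) served as substrate for JNK3 in HepG2 lysates stimulated with IL-1beta and TNF-alpha. ATP was 10 uM final, pH 7.6. Ser73 phosphorylation was quantified by AlphaScreen (680 nm excitation).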

[10] = target: Ubiquitin carboxyl-terminal hydrolase 1 (Homo sapiens) (UniProt O94782); assay: Inhibitors of USP1/UAF1: Pilot qHTS (AID 504865; active = well fitted curve in the direction sought with a large enough effect; an effect the other way counts as inactive or inconclusive;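 also: rhodamine fluorescence freed from ubiquitin-rhodamine substrate followed over time; top concentration of the series differs between compounds; % is scaled to controls: 0 for no effect and ±100 for the full control effect; nearly all actives have a fitted effect of over 35% in size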)
Chain of Ubiquitin carboxyl-terminal hydrolase 1 (Homo sapiens) (O94782 whole entry, looked up): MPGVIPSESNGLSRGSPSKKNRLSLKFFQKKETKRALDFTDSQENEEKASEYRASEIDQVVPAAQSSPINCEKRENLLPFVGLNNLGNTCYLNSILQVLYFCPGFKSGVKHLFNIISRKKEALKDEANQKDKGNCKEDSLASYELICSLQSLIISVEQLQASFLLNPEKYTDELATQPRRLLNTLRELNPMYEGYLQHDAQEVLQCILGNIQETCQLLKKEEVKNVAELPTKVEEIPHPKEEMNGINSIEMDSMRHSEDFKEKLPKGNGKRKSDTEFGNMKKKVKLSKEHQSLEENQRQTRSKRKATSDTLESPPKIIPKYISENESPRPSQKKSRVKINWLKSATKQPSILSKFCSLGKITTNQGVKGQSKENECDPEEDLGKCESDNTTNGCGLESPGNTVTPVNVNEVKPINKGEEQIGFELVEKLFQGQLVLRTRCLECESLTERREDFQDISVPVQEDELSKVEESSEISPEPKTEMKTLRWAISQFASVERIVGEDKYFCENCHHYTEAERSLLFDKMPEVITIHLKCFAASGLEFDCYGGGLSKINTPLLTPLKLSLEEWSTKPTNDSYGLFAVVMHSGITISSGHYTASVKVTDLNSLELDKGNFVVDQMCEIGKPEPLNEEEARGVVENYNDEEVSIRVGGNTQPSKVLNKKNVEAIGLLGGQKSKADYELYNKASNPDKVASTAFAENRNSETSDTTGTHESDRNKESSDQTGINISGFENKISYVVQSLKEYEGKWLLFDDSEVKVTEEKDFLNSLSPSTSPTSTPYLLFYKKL
Method in brief: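 In 50mM HEPES pH 7.8 containing 0.5mM EDTA, 1mM TCEP, 0.1 mg/ml BSA and 0.01% Tween-20, 1nM USP1/UAF1 is exposed to compound for 15 min, then Ub-Rho (150nM final) is added and fluorescence is read over time.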

[11] = target: Cytochrome P450 2C9 (Homo sapiens) (UniProt P11712); assay: qHTS Assay for Inhibitors and Substrates of Cytochrome P450 2C9 (AID 883; active = well fitted curve in the direction sought with a large enough effect; an effect the other way counts as inactive or inconclusive; also: potency is read from the fitted curve at half-maximal effect; nearly all actives have a fitted effect of over 60% in size)
Chain of Cytochrome P450 2C9 (Homo sapiens) (P11712 whole entry, looked up): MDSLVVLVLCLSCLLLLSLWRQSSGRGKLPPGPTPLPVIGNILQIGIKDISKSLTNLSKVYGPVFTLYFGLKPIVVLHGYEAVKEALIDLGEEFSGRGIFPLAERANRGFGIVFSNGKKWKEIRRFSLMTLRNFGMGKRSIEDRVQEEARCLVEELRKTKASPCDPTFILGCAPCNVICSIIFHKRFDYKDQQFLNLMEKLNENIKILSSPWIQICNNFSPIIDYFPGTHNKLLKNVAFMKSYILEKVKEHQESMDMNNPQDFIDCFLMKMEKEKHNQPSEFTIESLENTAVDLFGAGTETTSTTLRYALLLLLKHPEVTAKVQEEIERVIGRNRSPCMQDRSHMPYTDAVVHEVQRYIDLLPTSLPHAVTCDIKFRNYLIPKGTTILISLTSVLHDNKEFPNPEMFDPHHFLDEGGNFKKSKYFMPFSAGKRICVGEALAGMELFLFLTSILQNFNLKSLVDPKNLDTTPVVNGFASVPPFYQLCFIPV
Method in brief: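 CYP2C9 deoxyluciferin hydroxylation, 37C, 60 min with NADPH regeneration; 10nM enzyme, 100uM Luciferin-H (KM). Glo detection reagent stopped reaction; luminescence normalized to sulphaphenazole (57uM) full inhibition.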

[12] = target: Cytochrome P450 2C19 (Homo sapiens) (UniProt P33261); assay: qHTS Assay for Inhibitors and Substrates of Cytochrome P450 2C19 (AID 899; active = well fitted curve in the direction sought with a large enough effect; an effect the other way counts as inactive or inconclusive; also: potency is read from the fitted curve at half-maximal effect; nearly all actives have a fitted effect of over 60% in size)
Chain of Cytochrome P450 2C19 (Homo sapiens) (P33261 whole entry, looked up): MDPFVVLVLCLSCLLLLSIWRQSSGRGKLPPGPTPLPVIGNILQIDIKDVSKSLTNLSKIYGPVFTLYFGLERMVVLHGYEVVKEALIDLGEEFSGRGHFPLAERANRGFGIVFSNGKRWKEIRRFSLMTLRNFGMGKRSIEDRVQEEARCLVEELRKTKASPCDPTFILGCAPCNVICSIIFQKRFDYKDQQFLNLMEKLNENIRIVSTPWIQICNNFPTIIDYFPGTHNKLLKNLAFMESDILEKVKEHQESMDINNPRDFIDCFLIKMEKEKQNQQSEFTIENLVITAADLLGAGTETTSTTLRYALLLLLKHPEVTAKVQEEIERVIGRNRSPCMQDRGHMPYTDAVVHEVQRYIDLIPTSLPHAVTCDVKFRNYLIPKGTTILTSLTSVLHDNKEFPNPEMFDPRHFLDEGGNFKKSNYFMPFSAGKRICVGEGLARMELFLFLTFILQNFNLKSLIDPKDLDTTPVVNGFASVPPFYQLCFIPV
Method in brief: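 In 50mM KPO4, the reaction held 5nM enzyme and KM-level (10uM) Luciferin-H EGE; it ran 60 min at 37C after NADPH regeneration and a 10 min compound preincubation. Luminescence values were scaled to 57uM ketoconazole as complete inhibition.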

[13] = target: Cytochrome P450 3A4 (Homo sapiens) (UniProt P08684); assay: qHTS Assay for Activators of Cytochrome P450 3A4 (AID 885; active = well fitted curve in the direction sought with a large enough effect; an effect the other way counts as inactive or inconclusive; also: nearly all actives have a fitted effect of over 65% in size)
Chain of Cytochrome P450 3A4 (Homo sapiens) (P08684 whole entry, looked up): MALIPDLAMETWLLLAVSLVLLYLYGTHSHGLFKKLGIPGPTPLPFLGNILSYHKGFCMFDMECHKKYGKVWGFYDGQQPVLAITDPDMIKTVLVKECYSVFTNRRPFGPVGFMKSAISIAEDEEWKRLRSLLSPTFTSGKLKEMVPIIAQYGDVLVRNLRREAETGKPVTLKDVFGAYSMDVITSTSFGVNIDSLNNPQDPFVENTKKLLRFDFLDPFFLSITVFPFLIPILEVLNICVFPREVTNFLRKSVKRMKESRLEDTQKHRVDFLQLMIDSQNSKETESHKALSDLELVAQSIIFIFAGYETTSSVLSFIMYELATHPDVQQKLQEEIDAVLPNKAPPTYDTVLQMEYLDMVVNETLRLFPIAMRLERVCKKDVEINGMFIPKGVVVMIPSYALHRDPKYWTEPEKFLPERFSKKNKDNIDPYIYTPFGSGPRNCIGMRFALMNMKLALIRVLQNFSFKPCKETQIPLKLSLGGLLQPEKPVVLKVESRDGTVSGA
Method in brief: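 Human CYP3A4 dealkylates Luciferin-PPXE to luciferin, which luciferase detection converts to light. Substrate was at its KM (25uM), buffer 200mM KPO4, reaction 60 min at RT.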

C[C@@H]1[C@H]2C=C[C@@H]1[C@@H](c1c3ccc(=O)c(O)c-3oc3c(O)c(O)ccc13)[C@@H]2C(=O)O
inactive: Potency [1] > 11.4 µM | activity change, negative = inhibition [2] -14.3% | activity change, negative = inhibition [3] 3.07% | Potency [4] > 46 µM | outcome [5]

COc1ccc(C[C@@H]2NC[C@H](O)[C@@H]2OC(C)=O)cc1
active: activity change, negative = inhibition [2] -118% [at 17.2 µM] | activity change, negative = inhibition [3] -130% [at 17.2 µM] | activity, negative = inhibition [7] -101% [at 17.2 µM]
inactive: Potency [6] | Potency [4] > 20.6 µM | Potency [8] > 20.6 µM | Potency [9] | outcome [5] | Potency [10]

Oc1c(Cl)c(Cl)c(Cl)c(Cl)c1Cl (tested in a mixture with another compound)
inactive: Potency [1] > 11.4 µM | activity change, negative = inhibition [2] -9.55% [middle of 4 runs] | activity, negative = inhibition [7] -12.9% [middle of 4 runs] | Potency [4] > 46 µM | Potency [8] > 9.22 µM | activity change, negative = inhibition [9] 0.344% [at 11.4 µM] [middle of 4 runs] | outcome [5]

O=C(O)c1cc[c]([Hg][S]c2ncnc3nc[nH]c23)cc1
inactive: activity, negative = inhibition [7] -16.1% | Potency [4] > 46 µM | Potency [8] > 9.22 µM | activity change, negative = inhibition [9] 3.39% [at 11.4 µM] | outcome [5]
active: Potency [1] 0.146 µM | Potency [6] 0.316 µM | Potency [11] 1.26 µM | Potency [12] 0.631 µM

O=C(c1ccccc1)[C@H]1[C@H](c2ccccc2[N+](=O)[O-])N1C1CCCCC1 (some centres not stated)
active: Potency [6] 0.631 µM
inactive: Potency [1] > 11.4 µM | Potency [4] > 46 µM | Potency [8] > 9.22 µM | activity change, negative = inhibition [9] -6.49% [at 11.4 µM] | outcome [5] | activity change, positive = activation [13] -50.5% [at 11.4 µM]

C[C@H]1CC[C@@]2(NC1)O[C@@H]1C[C@@H]3[C@@H]4CC=C5C[C@@H](O)CC[C@]5(C)[C@@H]4CC[C@]3(C)[C@H]1[C@@H]2C
inactive: Potency [1] > 11.4 µM | Potency [6] | activity change, negative = inhibition [3] 24.2% | activity, negative = inhibition [7] 7.42% | Potency [4] > 46 µM | Potency [8] > 9.22 µM | activity change, negative = inhibition [9] -0.366% [at 11.4 µM] | outcome [5]

C[C@@H]1O[C@@H](O[C@H]2C[C@@H](O)[C@@]3(CO)[C@H]4[C@H](O)C[C@]5(C)[C@@H](C6=CC(=O)OC6)CC[C@]5(O)[C@H]4CC[C@@]3(O)C2)[C@@H](O)[C@H](O)[C@H]1O
inactive: Potency [1] > 11.4 µM | activity, negative = inhibition [7] -4.36% | activity change, negative = inhibition [9] -1.14% [at 11.4 µM] | outcome [5] | Potency [10]
active: activity change, negative = inhibition [3] -104%

O=C(N1CCOCC1)C1(c2ccccc2)CCNCC1
inactive: Potency [1] > 11.4 µM | activity change, negative = inhibition [2] -2.66% | activity, negative = inhibition [7] 8.97% | Potency [4] > 46 µM | Potency [8] > 9.22 µM | activity change, negative = inhibition [9] 3.92% [at 11.4 µM]

Source: PubChem BioAssay (NCATS)
